High-throughput results: PubChem, National Center for Advancing Translational Sciences (NCATS)
Sampled rows, rich in hits. Any-hit rate of the full collection: about 14%.
HSD17B inh = blocks hydroxysteroid 17-beta dehydrogenase activity | Q99714 | recombinant HSD17B10, NADH fluorescence kinetic | Potency, µM (doses to about 57.1 µM), inactives show at the highest dose activity change, negative = inhibition, most hits filed as inhibitors | 75,000 tested, 7.6% active;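 note: the protocol describes HADH2 (HSD17B10) and not the HSD17B4 of the title; potency is the fitted concentration of half-maximal effect; % is set by controls: 0 for no effect and ±100 for the full control effect; nearly all actives have a fitted effect of over 70% in size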
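Activity followed as NADH fluorescence increase (ex 360, em 450 nm) every 30 seconds for 4 min, using final 90 uM beta-hydroxybutyryl CoA and 1 mM NAD+. Recombinant His-tagged enzyme, 20 nM, pH 9.0 Tris buffer, 15 min compound preincubation.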
HADH2 inh = HADH2 (human) dehydrogenase inhibition. recombinant HADH2, NADH fluorescence, beta-hydroxybutyryl-CoA. Potency, µM (doses to about 57.1 µM), inactives show top-dose activity change, negative = inhibition, hits mostly inhibitors. 73,000 tested, 3.4% active; note: potency is the fitted concentration of half-maximal effect; % is set by controls: 0 for no effect and ±100 for the full control effect; nearly all actives have a fitted effect of over 60% in size
Target sequence (Q99714 whole entry, looked up, one chain of several): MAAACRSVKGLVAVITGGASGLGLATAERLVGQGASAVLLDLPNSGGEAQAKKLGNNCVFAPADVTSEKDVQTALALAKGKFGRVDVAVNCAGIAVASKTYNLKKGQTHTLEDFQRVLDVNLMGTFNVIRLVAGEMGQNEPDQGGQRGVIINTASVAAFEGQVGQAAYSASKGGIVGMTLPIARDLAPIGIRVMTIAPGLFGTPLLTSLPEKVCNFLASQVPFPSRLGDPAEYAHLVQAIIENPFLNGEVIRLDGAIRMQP
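20 nM HADH2 + cpd, 15 min RT; add 1 mM NAD+/90 uM beta-hydroxybutyryl-CoA; kinetic fluorescence 360/450 nm, 4 min. Tris-HCl pH 9.0, 0.01% Tween-20.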
4MU fluor = 4-MU region autofluorescence; 59,000 tested, 11% active; max dye-equivalent concentration, M; compound autofluorescence, 340/450 nm, 4-MU equivalents; active compounds read high; AID 589; in the data active = max dye-equivalent concentration above about 10 nM; inconclusive = mostly about 1.1 nM to 9.6 nM
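Compounds in 100 mM Tris, pH 8.0, incubated 15 min at room temperature, then fluorescence read at 340 nm excitation/450 nm emission. Signal converted to 4-MU dye-equivalent concentration using an on-plate six-point 4-MU standard curve.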
AID923 = qHTS Assay for Allosteric/Competitive Inhibitors of Caspase-1: Spectroscopic Profiling in AFC Spectral Region; compound fluorescence, AFC spectral region (405/520 nm); Potency, µM (titrated, usually from 57.5 µM), inactives show at the highest dose fluorescence increase, most hits filed as activators; 75,000 tested, 1.1% active; AID 923, 2007; note: potency is the fitted concentration of half-maximal effect; 0% is about no effect
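Compound autofluorescence profiled at 405 nm ex/520 nm em during kinetic caspase 1 run (50 nM enzyme, 5 uM Ac-WEHD-AFC, HEPES pH 7.5, 10 mM DTT). Titration up to 57 uM; baseline from regression intercept, normalized to AFC standard curve.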
A350 fluor = compounds fluorescent in Alexa 350 spectral region | 59,000 tested, 11% active | max dye-equivalent concentration, M | Compound autofluorescence, 340/450 nm, Alexa 350 dye-equivalents; active compounds read high | AID 590; in the data active = max dye-equivalent concentration above about 10 nM; inconclusive = mostly about 1.1 nM to 9.6 nM
CRE-bla Fsk = modulators of forskolin-stimulated CRE signaling in CHO cells; CHO CRE-bla reporter (cAMP response element driving beta-lactamase), forskolin EC10, beta-lactamase ratio; Potency, µM (doses to about 38.2 µM), for the others: top-dose activity change, negative = inhibition, hits mostly activators; 71,000 tested, 2.5% active; AID 662; active = well fitted activation curve with a large enough effect in the signal ratio, with a control signal flat, not every such curve was filed as active; inconclusive = small, poorly fitted or top-dose-only effect, or effect the other way, or a change in a side signal; the % refers to the signal ratio; note: potency is the fitted concentration of half-maximal effect; % of control where 0% means no effect
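Beta-lactamase reporter under a cAMP responsive element in CHO cells; compounds tested in titration series against EC10 NKH 477, 3 h at 37 °C. Read-out: CCF4 FRET ratio 460nm/530nm (excitation 405nm) giving %Activity, fitted to AC50.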
An asterisk follows results filed as active; i = inactive; u = inconclusive; x = no result shown; [ ] = dose if it differs, or a comment. Unless noted, calls come from the whole dose curve; as a rule, active = well fitted curve in the direction sought with a large enough effect; inconclusive = small, poorly fitted or top-dose-only effect, or another doubt; inactive = no such curve, though single readings can be large; an effect the other way counts as inactive or inconclusive.

SMILES | HSD17B inh | HADH2 inh | 4MU fluor | AID923 | A350 fluor | CRE-bla Fsk
CC(NC(=O)Nc1ccc(F)cc1F)c1ccncc1 (stereo not drawn) | -5.0% | u | 1.46e-08M* | -0.3% | 1.62e-08M* | -6.7%
O=C(Nc1ccn(-c2ccccc2)n1)c1ccc(S(=O)(=O)N2CCCCCC2)cc1 | u | -11.7% | i | -0.5% | i | u
Cc1cc(C(C)(C)C)c(OCCCN2CCOCC2)c(C(C)(C)C)c1 | 8.6%[11.4 µM] | 7.0%[11.4 µM] | i | -1.9%[11.5 µM] | i | 1.6%[7.6 µM]
CCCn1c(-c2ccc(F)cc2)nc2c(N3CCC(N(C)C)C3)nc(C)nc21 (stereo not drawn) | 31.6µM* | -29.8% | x | -1.5% | x | 16.9%
CS(=O)(=O)c1ccc(CNC(=O)[C@H]2C[C@@H]2[C@H](NP(=O)(c2ccccc2)c2ccccc2)c2ccccc2)cc1 | 3.8% | -2.1% | x | -3.7% | x | -8.9%
O=c1cc(-c2ccc(O)cc2)oc2cc(O)ccc12 | 7.94µM* | x | x | 6.5% | x | x
CCOC(=O)C1=C(C)NC(C)=C(C(=O)OCC)C1C(=O)OCC(=O)N1CCc2ccccc2C1 | -25.7% | 1.9% | 6.22e-08M* | 0.4% | 7.88e-08M* | u
CC(=O)Nc1cccc(NC(=O)C2CC(=O)N(c3ccc(C)cc3)C2)c1 (stereo not drawn) | -0.6% | 4.3% | i | 0.3% | i | -1.2%
Cc1ccc(S(=O)(=O)N(Cc2cc3cc4c(cc3[nH]c2=O)OCCO4)CC2CCCO2)cc1 (stereo not drawn) | u | -6.0% | 4.61e-08M* | 2.5% | 4.17e-08M* | 1.0%
N/N=C1/CC(=O)NC(=O)N1 | 3.98µM* | 27.6%[11.4 µM] | 7.44e-07M* | 15.2%[11.5 µM] | 8.25e-07M* | u
Cc1noc(C)c1-c1cncnc1N(C)Cc1ccco1 | -4.1% | -26.7% | i | 0.9% | i | 1.4%
COC(=O)c1sc(NC(=O)c2ccoc2C)nc1C | u | -12.4% | i | -2.6% | i | 18.6%
Cc1ccc(N(C(C)C(=O)N2CCCCC2)S(C)(=O)=O)cc1C (stereo not drawn) | 4.8% | 19.3% | i | 1.1% | i | 1.9%
O=C(CSc1n[nH]c(-c2ccc(S(=O)(=O)NC3CCCCC3)cc2)n1)N1CCCC1 | 25.1µM* | 25.1µM* | i | 0.4% | u | -4.8%
COc1ccccc1CC1(C)NC(=O)N(CC(=O)N2CC(C)OC(C)C2)C1=O (stereo not drawn) | 17.3% | 7.6% | i | 3.0% | i | 15.9%
O=C1NC(=O)C(CC(=O)N(Cc2ccco2)C2(C(=O)NC3CCCCC3)CCCCC2)N1 (stereo not drawn) | 5.5% | 0.9% | i | -1.9% | i | 29.9%
CCCn1c(-c2ccc(F)cc2)nc2c(N3CCN(CCC(=O)OCC)CC3)nc(C)nc21 | -9.4% | -7.3% | x | 1.0% | x | 2.0%
CCOC(=O)C1CCCN(CC(=O)/C=C2/N(C)c3ccccc3C2(C)C)C1 (stereo not drawn) | -16.8% | -9.0% | 1.15e-07M* | 1.1% | 1.07e-07M* | 4.8%
CN1CCN(C(=O)CSc2nc(-c3cccs3)ccc2C#N)CC1 | x | x | 2.59e-07M* | x | 2.95e-07M* | x
O=C(COc1ccc2c(c1)OCO2)Nc1ccc2c(c1)oc1ccccc12 | -26.1% | 18.8% | i | 3.3% | i | 2.7%
COC(=O)N1[C@H](C)C=C[C@]1(Cc1ccccc1)C(=O)NCc1ccc(N(C)C)cc1 | 0.7% | -2.7% | x | -2.2% | x | -15.7%
Cc1ccc(CNC(=O)c2cc3c(=O)n(C)c4ccccc4c3n2C)o1 | u | 4.5% | x | 0.3% | x | u
CC(C)OCCCNC(=O)c1cc2c(=O)n(C)c3ccccc3c2n1C | 31.6µM* | 9.9% | x | -1.8% | x | 2.51µM*
COC(=O)c1[nH]nc2c1C(=O)N(C1CCCCC1)C2=O | u | 9.3% | 3.45e-08M* | -0.6% | 3.12e-08M* | -1.1%
Cc1ccccc1Cn1cc(/C=N/n2cnnc2)c2ccccc21 | -17.3% | -13.8%[11.4 µM] | x | -2.6% | x | u
SMILES | HSD17B inh | HADH2 inh | 4MU fluor | AID923 | A350 fluor | CRE-bla Fsk
Cc1c2c(nc3ccccc13)OCC2 | -1.4% | 0.0% | x | 1.7% | x | -5.2%
CCOc1ccc(OCC)c(NC(=O)CSc2nc3c(c(=O)n(C)c(=O)n3C)n2C(C)C)c1 | -1.5% | -4.7% | i | -0.3% | i | 3.98µM*
COc1ccccc1OCc1ccc(C(=O)Nc2ccncc2)o1 | -2.4% | -2.3% | i | -0.4% | i | 11.5%
CCOC(=O)c1c(-c2ccccc2)[nH]c2ccc(O)cc12 | 25.1µM* | 31.6µM* | u | 0.7% | u | 25.3%
O=C(CCCn1c(=S)[nH]c2ccccc2c1=O)N1CCCCC1 | -2.0% | -6.5% | i | -2.0% | i | u
CN(C)C(=O)COc1ccc2ccc(=O)oc2c1 | 31.6µM* | u | x | -0.3% | x | -1.0%
CCCn1c(-c2ccc(F)cc2)nc2c(N3CCN(C)CC3)nc(C)nc21 | 7.94µM* | -0.7% | x | -1.4% | x | 19.0%
O=c1cc(-c2ccc(O)cc2)oc2cccc(O)c12 | 2.3% | x | x | -2.1% | x | x
Cc1ccc(-c2nc(NC(=O)CSc3nnc(C)s3)ns2)cc1 | 10.4% | 8.0% | x | -1.1% | x | -10.7%
Cc1ccc(NC(=O)CN(c2ccccc2F)S(C)(=O)=O)cc1 | 0.3% | 6.6% | i | 0.0% | i | -12.9%
COc1ccc(-c2cc(C(F)(F)F)n3nc(C)cc3n2)cc1 | 289.9% | -6.0% | x | 11.2% | x | 10µM*
CCOC(=O)C1=C(C)NC(C)=C(C(=O)OCC)C1C(=O)OCC(=O)N1CCC(C)CC1 | -12.2% | 7.1% | 8.34e-08M* | 2.5% | 1.19e-07M* | 8.0%
CCOc1ccc(/C=N/n2cnnc2)cc1 | -1.1% | -7.7% | x | -0.4% | x | 6.6%
CCCOc1ccc2oc(=O)c3c(c2c1)CCCN3C(=O)CN1CCN(C(=O)c2ccco2)CC1 | 25.1µM* | -22.8% | 7.35e-08M* | 1.2% | 7.51e-08M* | u
Cn1c(C(=O)NCCCN2CCOCC2)cc2c(=O)n(C)c3ccccc3c21 | 7.94µM* | u | x | -1.3% | x | u
CN(C)CCOc1ccccc1Cc1ccccc1 | x | x | 6.24e-08M* | x | 6.49e-08M* | x
Nc1nc(N2CCN(C/C=C/c3ccccc3)CC2)nc2ccccc12 | 0.7% | 6.1% | 2.07e-08M* | 0.9% | u | -5.2%
Cc1ccc([N+](=O)[O-])c(N)c1 | 1.8% | -3.0% | x | -0.5% | x | -11.2%
COCCn1c(SCc2nc3ccccc3s2)nc2ccccc21 | -5.8% | -22.9% | i | 1.0% | i | u
